Experiment [1] is described as follows: NCI Yeast Anticancer Drug Screen. Data for the rad50 strain (AID 155).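 Further: 0% = growth of vehicle-only cultures of the same strain.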 The settings on record: S. cerevisiae rad50 strain growth inhibition, stronger effect = higher value. In short, it runs like this: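 Cells are treated with compound, grown, and their growth is then scored against vehicle-only cultures of the same repair-deficient yeast strain.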
Experiment [2] can be described thus: NCI Yeast Anticancer Drug Screen. Data for the mec2-1 strain (AID 157). As to conditions: S. cerevisiae mec2-1 strain, stronger effect = higher value. The procedure, abridged:
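Each compound was tested on mec2-1 yeast, a strain altered in DNA damage repair or cell cycle control. Growth inhibition is reported relative to vehicle.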

Experiment [3] can be described thus: NCI Yeast Anticancer Drug Screen. Data for the sgs1 mgt1 strain (AID 161).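 Further: 0% = growth of cultures given vehicle only.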 As to conditions: S. cerevisiae sgs1 mgt1 strain, stronger effect = higher value. The procedure, abridged: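 Inhibition of yeast growth, normalised to vehicle-treated controls, is reported for a strain bearing genetic alterations in DNA damage repair.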
Experiment [4] can be described thus: NCI Yeast Anticancer Drug Screen. Data for the cln2 rad14 strain (AID 165).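 Further: 0% = growth equal to vehicle treated cultures.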 As to conditions: S. cerevisiae cln2 rad14 strain, stronger effect = higher value. The procedure, abridged: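 Test compounds were added to cln2 rad14 yeast cultures; inhibition of growth was then determined by comparison with vehicle treatment.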
Experiment [5] is described as follows: NCI Yeast Anticancer Drug Screen. Data for the bub3 strain (AID 167). The settings on record: S. cerevisiae bub3 mutant strain, stronger effect = higher value. In short, it runs like this:
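Part of a panel of yeast mutants defective in DNA damage repair or cell cycle regulation. Each strain is grown with compound, and inhibition is calculated relative to solvent-treated cultures.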

The nature of experiment [6]: NCI Yeast Anticancer Drug Screen. Data for the mlh1 rad18 strain (AID 175). As to conditions: S. cerevisiae mlh1 rad18 strain growth inhibition, stronger effect = higher value. In short, it runs like this:
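Inhibition values reflect reduced growth of mutant yeast versus vehicle-treated controls following compound exposure; the mutations affect DNA damage repair.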

The mark [7] stands for this setting: at 5.0 µM (retest, dose inferred, filed as 0.5).
The mark [8] stands for this setting: at 50.0 µM (retest, dose inferred, filed as 5.0).

SMILES strings stand for the structures. Compounds without any hit were thinned out: in the full panel of roughly 79,000, 15% have a hit. Values without a mark were called inactive. Calls of active or inactive are those of the source. No stated cut-off is given here; in the data, active means growth inhibition above about 70%; inactive means the rest.

`COc1ccc(C(=O)Nc2ccc(Cl)cc2)cc1`: the growth inhibition in experiment [1] (setting [7]) was -21%; in experiment [1] (setting [8]), -17%; in experiment [1] (at 50.0 µM), 3.75%; in experiment [2] (setting [7]) it was -26%; in experiment [2] (setting [8]), -12%; in experiment [2] (at 50.0 µM), 1.85%. Also, the growth inhibition is 0% in experiment [3] (setting [7]); 0% in experiment [3] (setting [8]); 5.85% in experiment [3] (at 50.0 µM); -7% in experiment [4] (setting [7]); 5% in experiment [4] (setting [8]); 44.2% in experiment [4] (at 50.0 µM). In addition, the growth inhibition in experiment [5] (setting [7]) is -14%; in experiment [5] (setting [8]), -6%; in experiment [5] (at 50.0 µM) it was -8.95%; in experiment [6] (setting [7]) it was -8%; in experiment [6] (setting [8]) it was -11%; in experiment [6] (at 50.0 µM), -23.3%.

Consider `C=CC1(C)CCC2C(=CCC3C(C)(C(=O)O)CCCC23C)C1` (configuration not stated) (tested in a mixture with another compound), for which the growth inhibition is -5% in experiment [1] (setting [7]); 61% in experiment [1] (setting [8]); 65.1% in experiment [1] (at 50.0 µM); 0% in experiment [2] (setting [7]); 87% (active) in experiment [2] (setting [8]); 74.2% (active) in experiment [2] (at 50.0 µM). Further, the growth inhibition in experiment [3] (setting [7]) was -5%; in experiment [3] (setting [8]), 59%; in experiment [3] (at 50.0 µM) it was 32.4%; in experiment [4] (setting [7]), -28%; in experiment [4] (setting [8]), 66%; in experiment [4] (at 50.0 µM), 76.8% (active). For the same compound, the growth inhibition in experiment [5] (setting [7]) is -17%; in experiment [5] (setting [8]), 66%; in experiment [5] (at 50.0 µM) it was 64.2%; in experiment [6] (setting [7]), 6%; in experiment [6] (setting [8]) it was 84% (active); in experiment [6] (at 50.0 µM), 72% (active).

As for `CCN(CC)c1cccc(OC(=O)Nc2cccc(C(F)(F)F)c2)c1`, the growth inhibition in experiment [1] (setting [7]) was 50%; in experiment [1] (setting [8]), 73% (active); in experiment [1] (at 50.0 µM) it was 84% (active); in experiment [2] (setting [7]) it was 37%; in experiment [2] (setting [8]) it was 73% (active); in experiment [2] (at 50.0 µM), 81.2% (active). For the same compound, the growth inhibition is 42% in experiment [3] (setting [7]); 80% (active) in experiment [3] (setting [8]); 83.8% (active) in experiment [3] (at 50.0 µM); 28% in experiment [4] (setting [7]); 64% in experiment [4] (setting [8]); 82.9% (active) in experiment [4] (at 50.0 µM). Besides, the growth inhibition is 42% in experiment [5] (setting [7]); 79% (active) in experiment [5] (setting [8]); 87.6% (active) in experiment [5] (at 50.0 µM); 44% in experiment [6] (setting [7]); 88% (active) in experiment [6] (setting [8]); 83.4% (active) in experiment [6] (at 50.0 µM).

On to `CCOC(=O)c1cc2c(nc1NCc1ccc(OC)c(OC)c1)/C(=C/c1ccccc1)CCCC2`, for which the growth inhibition in experiment [1] (setting [7]) is 38%; in experiment [1] (setting [8]) it was 94% (active); in experiment [1] (at 50.0 µM) it was 90.2% (active); in experiment [2] (setting [7]) it was 17%; in experiment [2] (setting [8]), 93% (active); in experiment [2] (at 50.0 µM), 88.8% (active). In addition, the growth inhibition in experiment [3] (setting [7]) was 47%; in experiment [3] (setting [8]) it was 94% (active); in experiment [3] (at 50.0 µM), 91.8% (active); in experiment [4] (setting [7]) it was 28%; in experiment [4] (setting [8]), 84% (active); in experiment [4] (at 50.0 µM) it was 80.2% (active). The growth inhibition in experiment [5] (setting [7]) was 49%; in experiment [5] (setting [8]), 94% (active); in experiment [5] (at 50.0 µM) it was 92.5% (active); in experiment [6] (setting [7]), 58%; in experiment [6] (setting [8]) it was 92% (active); in experiment [6] (at 50.0 µM), 90.2% (active).

On to `O=C1c2ccccc2-c2cc(S)c([N+](=O)[O-])cc21`, for which the growth inhibition in experiment [1] (setting [7]) is -10%; in experiment [1] (setting [8]) it was 12%; in experiment [1] (at 50.0 µM), 9.15%; in experiment [2] (setting [7]), -9%; in experiment [2] (setting [8]), 10%; in experiment [2] (at 50.0 µM), 18.5%. For the same compound, the growth inhibition in experiment [3] (setting [7]) is -1%; in experiment [3] (setting [8]) it was 12%; in experiment [3] (at 50.0 µM), 36.8%; in experiment [4] (setting [7]), 1%; in experiment [4] (setting [8]), 2%; in experiment [4] (at 50.0 µM), 21%. The growth inhibition was 4% in experiment [5] (setting [7]); 14% in experiment [5] (setting [8]); 9.45% in experiment [5] (at 50.0 µM); -6% in experiment [6] (setting [7]); 4% in experiment [6] (setting [8]); 18.5% in experiment [6] (at 50.0 µM).

As to `O=C1NC(=S)S/C1=C\c1cc(Cl)ccc1O`, the growth inhibition in experiment [1] (setting [7]) is 4%; in experiment [1] (setting [8]), -7%; in experiment [1] (at 50.0 µM), 2.85%; in experiment [2] (setting [7]), -4%; in experiment [2] (setting [8]) it was -6%; in experiment [2] (at 50.0 µM), 15.7%. Also, the growth inhibition in experiment [3] (setting [7]) is -1%; in experiment [3] (setting [8]), 4%; in experiment [3] (at 50.0 µM), 60.5%; in experiment [4] (setting [7]), -7%; in experiment [4] (setting [8]) it was -18%; in experiment [4] (at 50.0 µM), -22.4%. For the same compound, the growth inhibition in experiment [5] (setting [7]) was -7%; in experiment [5] (setting [8]), -14%; in experiment [5] (at 50.0 µM) it was -4.2%; in experiment [6] (setting [7]) it was -5%; in experiment [6] (setting [8]), -6%; in experiment [6] (at 50.0 µM) it was 3.05%.

Consider `COc1ccc(C2SC(C)C(=O)N2c2nc(-c3nc(-c4ccc(Cl)cc4)cs3)cs2)cc1` (configuration not stated), for which the growth inhibition was 42% in experiment [1] (setting [7]); 86% (active) in experiment [1] (setting [8]); 45% in experiment [1] (at 50.0 µM); 17% in experiment [2] (setting [7]); 99% (active) in experiment [2] (setting [8]); 39.9% in experiment [2] (at 50.0 µM). Moreover, the growth inhibition is 5% in experiment [3] (setting [7]); 92% (active) in experiment [3] (setting [8]); 69.3% in experiment [3] (at 50.0 µM); 4% in experiment [4] (setting [7]); 99% (active) in experiment [4] (setting [8]); 83.5% (active) in experiment [4] (at 50.0 µM). The growth inhibition in experiment [5] (setting [7]) was -17%; in experiment [5] (setting [8]) it was 99% (active); in experiment [5] (at 50.0 µM), 27.3%; in experiment [6] (setting [7]), 23%; in experiment [6] (setting [8]) it was 99% (active); in experiment [6] (at 50.0 µM) it was 77% (active).

`COc1ccccc1C(=O)[O][Sn]([c]1ccccc1)([c]1ccccc1)[c]1ccccc1`: the growth inhibition in experiment [1] (setting [7]) is 100% (active); in experiment [1] (setting [8]), 99% (active); in experiment [1] (at 50.0 µM), 99.2% (active); in experiment [2] (setting [7]), 100% (active); in experiment [2] (setting [8]), 100% (active); in experiment [2] (at 50.0 µM), 99.3% (active). Besides, the growth inhibition in experiment [3] (setting [7]) was 99% (active); in experiment [3] (setting [8]) it was 99% (active); in experiment [3] (at 50.0 µM), 99.3% (active); in experiment [4] (setting [7]), 99% (active); in experiment [4] (setting [8]) it was 99% (active); in experiment [4] (at 50.0 µM) it was 89.3% (active). For the same compound, the growth inhibition in experiment [5] (setting [7]) is 100% (active); in experiment [5] (setting [8]), 99% (active); in experiment [5] (at 50.0 µM) it was 99% (active); in experiment [6] (setting [7]), 99% (active); in experiment [6] (setting [8]), 99% (active); in experiment [6] (at 50.0 µM) it was 98.7% (active).

Turning to `O=C(/C=C/c1ccc([N+](=O)[O-])o1)N1CCN(Cc2ccccc2)CC1`, the growth inhibition is 38% in experiment [1] (setting [7]); 78% (active) in experiment [1] (setting [8]); 75.1% (active) in experiment [1] (at 50.0 µM); 33% in experiment [2] (setting [7]); 75% (active) in experiment [2] (setting [8]); 60% in experiment [2] (at 50.0 µM). Besides, the growth inhibition was 55% in experiment [3] (setting [7]); 92% (active) in experiment [3] (setting [8]); 74% (active) in experiment [3] (at 50.0 µM); 35% in experiment [4] (setting [7]); 60% in experiment [4] (setting [8]); 38.8% in experiment [4] (at 50.0 µM). In addition, the growth inhibition in experiment [5] (setting [7]) was 43%; in experiment [5] (setting [8]), 75% (active); in experiment [5] (at 50.0 µM), 62%; in experiment [6] (setting [7]), 52%; in experiment [6] (setting [8]) it was 91% (active); in experiment [6] (at 50.0 µM) it was 58.6%.

The values above are taken from PubChem BioAssay (NCI).
